# Where “and” joins values, the source holds several entries; their conditions need not be identical. Equal entries are not always repeated. About 83,000 compounds went through this panel and 20% of them were active in at least one assay; those are over-represented in the sample as a whole.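 Each cell line was grown in a 96-well plate and treated with one concentration of compound for 48 hours. Values below 10 were considered active.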 Calls of active or inactive are those of the source.
# Legend:
# Experiment in all cases: NCI-60 one-dose screen, 48 h (100 = growth as untreated, 0 = no growth, -100 = all killed)
# [1] = test system: NCI-H226 lung
# [2] = test system: NCI-H322M lung
# [3] = test system: HOP-62 NSCLC
# [4] = test system: NCI-H460 lung
# [5] = test system: HOP-92 NSCLC; details: 10 µM unless noted
# [6] = test system: NCI-H522 lung
# [7] = test system: A549/ATCC NSCLC
# [8] = test system: 786-0 renal
# [9] = test system: COLO 205 colon
# [10] = test system: DU-145 prostate
# [11] = test system: K-562 leukemia
# [12] = test system: MALME-3M melanoma
# [13] = test system: MDA-MB-231 breast
# [14] = test system: RXF 393 renal
# [15] = test system: SF-268 CNS
# [16] = test system: SF-295 CNS
# [17] = test system: SF-539 CNS
# [18] = test system: UACC-257 melanoma
# [19] = test system: M14 melanoma
compound,measurement,setting,value
CC(=O)Nc1ccc(O)cc1,growth,[1]; 10 µM unless noted,92.9% (inactive) and 106% (inactive) and 112% (inactive)
same,growth,[2]; 10 µM unless noted,108% (inactive) and 111% (inactive) and 102% (inactive)
same,growth,[3]; 10 µM unless noted,111% (inactive) and 106% (inactive) and 104% (inactive)
same,growth,[4]; 10 µM unless noted,109% (inactive) and 105% (inactive) and 108% (inactive)
same,growth,[5],80.3% (inactive) and 120% (inactive)
same,growth,[6]; 10 µM unless noted,94.3% (inactive) and 47% (inactive)
same,growth,[7]; 10 µM unless noted,96.9% (inactive) and 122% (inactive) and 108% (inactive)
same,growth,[8]; 10 µM unless noted,99.5% (inactive) and 106% (inactive) and 103% (inactive)
same,growth,[9]; 10 µM unless noted,105% (inactive) and 116% (inactive) and 101% (inactive)
same,growth,[10]; 10 µM unless noted,103% (inactive) and 113% (inactive) and 118% (inactive)
same,growth,[11]; 10 µM unless noted,107% (inactive) and 83.2% (inactive) and 106% (inactive)
same,growth,[12]; 10 µM unless noted,100% (inactive) and 1.98% (active) and 142% (inactive)
same,growth,[13]; 10 µM unless noted,101% (inactive) and 119% (inactive) and 92.4% (inactive)
same,growth,[14]; 10 µM unless noted,108% (inactive) and 129% (inactive)
same,growth,[15]; 10 µM unless noted,100% (inactive) and 106% (inactive) and 105% (inactive)
same,growth,[16]; 10 µM unless noted,89.9% (inactive) and 94.1% (inactive) and 107% (inactive)
same,growth,[17]; 10 µM unless noted,104% (inactive) and 95.4% (inactive) and 103% (inactive)
same,growth,[18]; 10 µM unless noted,98.3% (inactive) and 155% (inactive) and 107% (inactive)
same,growth,[19]; 10 µM unless noted,97.2% (inactive) and 123% (inactive) and 109% (inactive)
O=C(O)c1sccc1O,growth,[1]; 10 µM,89.2% (inactive)
same,growth,[1]; 100 µM,74.1% (inactive)
same,growth,[2]; 10 µM,87.5% (inactive)
same,growth,[2]; 100 µM,50.9% (inactive)
same,growth,[3]; 10 µM,102% (inactive)
same,growth,[3]; 100 µM,34.1% (inactive)
same,growth,[4]; 10 µM,91.2% (inactive)
same,growth,[4]; 100 µM,30.1% (inactive)
same,growth,[6]; 10 µM,64.5% (inactive)
same,growth,[6]; 100 µM,-32.6% (active)
same,growth,[7]; 10 µM,82.5% (inactive)
same,growth,[7]; 100 µM,38.8% (inactive)
same,growth,[8]; 10 µM,99.1% (inactive)
same,growth,[8]; 100 µM,47.6% (inactive)
same,growth,[9]; 10 µM,111% (inactive)
same,growth,[9]; 100 µM,84.6% (inactive)
same,growth,[10]; 10 µM,83.1% (inactive)
same,growth,[10]; 100 µM,40.3% (inactive)
same,growth,[11]; 10 µM,60.5% (inactive)
same,growth,[11]; 100 µM,5.69% (active)
same,growth,[12]; 10 µM,103% (inactive)
same,growth,[12]; 100 µM,78.8% (inactive)
same,growth,[13]; 10 µM,40.8% (inactive)
same,growth,[13]; 100 µM,27.7% (inactive)
same,growth,[14]; 10 µM,84.6% (inactive)
same,growth,[14]; 100 µM,52.1% (inactive)
same,growth,[15]; 10 µM,71.6% (inactive)
same,growth,[15]; 100 µM,26% (inactive)
same,growth,[16]; 10 µM,76.6% (inactive)
same,growth,[16]; 100 µM,31.2% (inactive)
same,growth,[17]; 10 µM,85.4% (inactive)
same,growth,[17]; 100 µM,23.5% (inactive)
same,growth,[18]; 10 µM,85.3% (inactive)
same,growth,[18]; 100 µM,51.5% (inactive)
same,growth,[19]; 10 µM,85.5% (inactive)
same,growth,[19]; 100 µM,7.02% (active)
COc1ccc2nc(Cl)cc(C)c2c1,growth,[1]; 10 µM unless noted,96.5% (inactive) and 104% (inactive)
same,growth,[2]; 10 µM unless noted,91.3% (inactive) and 98.1% (inactive)
same,growth,[3]; 10 µM unless noted,104% (inactive) and 65% (inactive)
same,growth,[4]; 10 µM unless noted,100% (inactive) and 111% (inactive)
same,growth,[5],104% (inactive) and -11.5% (active)
same,growth,[6]; 10 µM unless noted,97.5% (inactive) and 112% (inactive)
same,growth,[7]; 10 µM unless noted,96.5% (inactive) and 109% (inactive)
same,growth,[8]; 10 µM unless noted,97.2% (inactive) and 79.2% (inactive)
same,growth,[9]; 10 µM unless noted,104% (inactive) and 131% (inactive)
same,growth,[10]; 10 µM unless noted,104% (inactive) and 101% (inactive)
same,growth,[11]; 10 µM unless noted,104% (inactive) and 89.5% (inactive)
same,growth,[12]; 10 µM unless noted,97.5% (inactive) and 127% (inactive)
same,growth,[13]; 10 µM unless noted,99.9% (inactive) and 102% (inactive)
same,growth,[14]; 10 µM unless noted,91.6% (inactive) and 75.9% (inactive)
same,growth,[15]; 10 µM unless noted,101% (inactive) and 116% (inactive)
same,growth,[16]; 10 µM unless noted,92.8% (inactive) and 87.6% (inactive)
same,growth,[17]; 10 µM unless noted,96.5% (inactive) and 107% (inactive)
same,growth,[18]; 10 µM unless noted,100% (inactive) and 95.9% (inactive)
same,growth,[19]; 10 µM unless noted,100% (inactive) and 109% (inactive)

# — PubChem BioAssay (NCI)
